{"source": "PubChem BioAssay (NCATS)", "note": "Results filed as inconclusive are left out. Where a call stands in place of a potency, no number is given. Activity calls are given as the source filed them. Calls follow the shape of the dose curve; as a rule, active = well fitted cell-killing curve with a large enough effect; inconclusive = small, poorly fitted or top-dose-only effect; inactive = flat fitted curve, though single readings scatter.", "data": [{"assay": "Cell Viability - H-4-II-E (AID 543); also: nearly all actives have a fitted effect of over 35% in size", "details": "H-4-II-E rat hepatoma viability; series mostly up to 92.2 µM", "excerpt": "NIH Chemical Genomics Center [NCGC]\nNIH Molecular Libraries Screening Centers Network [MLSCN]\nNational Institutes of Environmental Health Sciences [NIEHS]\nNational Toxicology Program [NTP]\nWe have developed a 1536-well cell-based assay for quantitative high throughput screening (qHTS) against a number of cell lines to determine in vitro cytotoxicity of small molecules. This particular assay uses the H-4-II-E cell line which is derived from rat hepatoma.\nNCGC Assay Protocol Summary:\nThe CellTiter-Glo luminescent cell viability assay (Promega) is a homogeneous method to measure the number of viable cells in culture. The end point readout of this assay is based on quantitation of intracellular ATP, an indicator of metabolic activity, using the luciferase reaction. Luciferase catalyzes the oxidation of beetle Luciferin to oxyluciferin and light in the presence of ATP. The luminescent signal is proportional to amount of ATP present.\nUsing the CellTiter-Glo luminescent cell viability assay, the amount of cellular ATP was measured in the H-4-II-E cell line with complete culture medium following compound treatment for 40 hours. The assay was performed in opaque white Kalypsys 1536-well plates. In the screen, tamoxifen and doxorubicin were used as positive controls. Library compounds were measured for their ability to cause acute toxicity in the cell line, as reflected by a decrease in intracellular ATP levels, in a concentration-dependent manner. […] AC50 values were determined from concentration-response data modeled with the standard Hill equation.\nqHTS protocol fo CellTiter Glo H-4-II-E cellular assay\n[Step] [Parameter] [Value] [Description]\n1. Reagent; 5 uL; 1500 H-4-II-E cells/well\n2. Time; 5 hr; 37 °C incubation\n4. Controls; 23 nL; Tamoxifen 0.34 uM to 100 uM & Doxorubicin 0.02 nM to 100 uM\n5. Time; 40 hr; 37 °C incubation\n6. Reagent; 5 uL; CellTiter Glo reagent\n7. Time; 20 min; Room Temperature\n8. Detection; Luminescence; Viewlux plate reader\nKeywords: cell viability, cytotoxicity, H-4-II-E cell line, luminescence, NTPHTS, NTPHTS_NCGC, NIEHS, EPA, DSSTox, MLSMR, MLSCN, NIH Roadmap, qHTS, NCGC", "values": [{"smiles": "O=C(O)CN(CC(=O)O)CC(=O)O", "Potency": "inactive"}, {"smiles": "Cc1cc(C)cc([N+](=O)[O-])c1", "Potency": "inactive"}, {"smiles": "CC(C)(c1cc(Br)c(OCC(Br)CBr)c(Br)c1)c1cc(Br)c(OCC(Br)CBr)c(Br)c1", "note": "(stereo not given)", "Potency": "inactive"}, {"smiles": "Cc1cccc(C(=O)O)c1[N+](=O)[O-]", "Potency": "inactive"}, {"smiles": "Oc1cccc(Nc2ccccc2)c1", "Potency": "inactive"}, {"smiles": "O=[N+]([O-])c1c(Cl)cc(Cl)cc1Cl", "Potency": "inactive"}, {"smiles": "CCCCOCCOCCOCCCC", "Potency": "inactive"}, {"smiles": "Cc1ccc(C(C)(C)C)cc1", "Potency": "inactive"}, {"smiles": "O=C(O)CNC(=O)c1ccc([N+](=O)[O-])cc1", "Potency": "inactive"}, {"smiles": "CC(=O)c1nccs1", "Potency": "inactive"}, {"smiles": "COc1ccc(N)c(OC)c1", "Potency": "inactive"}, {"smiles": "Clc1ccccn1", "Potency": "inactive"}, {"smiles": "COC(=O)c1ccccc1", "Potency": "inactive"}, {"smiles": "CC(C)N(C)C", "Potency": "inactive"}, {"smiles": "Cc1cc(C2(c3cc(C)c(O)cc3C)OS(=O)(=O)c3ccccc32)c(C)cc1O", "Potency": "inactive"}, {"smiles": "O=P(O)(OCc1ccccc1)OCc1ccccc1", "Potency": "inactive"}, {"smiles": "C(=C/c1ccccc1)/c1ccccc1", "Potency": "inactive"}, {"smiles": "OC/C(Br)=C(\\Br)CO", "Potency": "inactive"}, {"smiles": "O=C1OC(=O)c2c(Br)c(Br)c(Br)c(Br)c21", "Potency": "inactive"}, {"smiles": "CNc1ccc([N+](=O)[O-])cc1", "Potency": "inactive"}, {"smiles": "Cc1ccc2nc(-c3ccc(N)cc3)sc2c1S(=O)(=O)O", "Potency": "inactive"}, {"smiles": "COc1ccc(OC)cc1", "Potency": "inactive"}, {"smiles": "CC(=O)Nc1ccc(C)cc1", "Potency": "inactive"}, {"smiles": "COc1ccc(N)c(C)c1", "Potency": "inactive"}, {"smiles": "CCC(O)C(C)(C)C", "note": "(stereo not given)", "Potency": "inactive"}, {"smiles": "CC/C(C)=N/O", "Potency": "inactive"}, {"smiles": "O=[N+]([O-])c1cccc(Cl)c1", "Potency": "inactive"}, {"smiles": "CCCCC(C=O)CC", "note": "(stereo not given)", "Potency": "inactive"}, {"smiles": "Nc1cc(Cl)c(N)c(Cl)c1", "Potency": "inactive"}, {"smiles": "CCCCN(CCO)CCCC", "Potency": "inactive"}, {"smiles": "CC(C)Nc1ccccc1", "Potency": "inactive"}, {"smiles": "Cc1ccc2ccccc2c1[N+](=O)[O-]", "Potency": "inactive"}, {"smiles": "O=C1CCCCC1", "Potency": "inactive"}, {"smiles": "Cc1ccco1", "Potency": "inactive"}, {"smiles": "FC(F)(F)c1cccc(Cl)c1", "Potency": "inactive"}, {"smiles": "Cc1cccc2sc(N)nc12", "Potency": "inactive"}, {"smiles": "O=Cc1ccc(Cl)cc1", "Potency": "inactive"}, {"smiles": "NC(=O)/N=N/C(N)=O", "Potency": "inactive"}, {"smiles": "CC(C=O)Cc1ccc(C(C)(C)C)cc1", "note": "(stereo not given)", "Potency": "inactive"}, {"smiles": "CCOCCOCC", "Potency": "inactive"}]}]}
